Here are results for 26 compounds from PubChem BioAssay (NCATS).

A short description of experiment [1]: Viability qHTS for spleen associated tyrosine kinase inhibitor (SYKi) naive MV4-11 cells (AID 1963823). Note: nearly all actives have a fitted effect of over 40% in size. The method, boiled down:
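Viability of MV4-11 AML cells lacking prior SYK inhibitor exposure is scored by CellTiter-Glo luminescence following 72 hr compound incubation at 37 C, 5% CO2, seeded at 500 cells per well.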
(qHTS replaces the single test concentration by a dilution series.)

Experiment [2] in a line: Viability qHTS for spleen associated tyrosine kinase inhibitor (SYKi) drug resistant MV4-11 cells (AID 1963824). Note: nearly all actives have a fitted effect of over 35% in size. A digest of the protocol:
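SYK-inhibitor-resistant MV4-11 AML cells were seeded at 500 per well onto compound and cultured 72 hours (37 °C, 5% CO2). CellTiter-Glo was then added, and after 10 min at room temperature, luminescence gave viability.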

Structures are written as SMILES. Records with an inconclusive call do not appear. Unmarked numbers belong to inactive results. Activity calls are given as the source filed them. Calls come from the whole dose curve; as a rule, active = well fitted cell-killing curve with a large enough effect; inconclusive = small, poorly fitted or top-dose-only effect, or effect the other way; inactive = no such curve, though single readings can be large or run the other way.
Potency is the fitted concentration of half-maximal effect.

Turning to `CC(=O)c1ccc2c(c1)[C@H](NC(=O)c1ccc(F)c(Cl)c1)[C@H](O)C(C)(C)O2`, the Potency entry in experiment [1] and in experiment [2] was “inactive” throughout.
As for `CC(C)[C@@](O)(c1ccc2cc(OC(F)F)c(OC(F)F)cc2c1)c1cn[nH]n1`, the Potency in experiment [1] was 18.4 µM (active); in experiment [2], 20.6 µM (active).
The like results for `C=C(C)C(=O)O[C@H]1[C@H]2C(=C)C(=O)O[C@@H]2C[C@@H](C)[C@@H]2O[C@@H]2C(=O)[C@](C)(O)[C@@H]1OC(=O)C(=C)C` were, in that order, 1 µM (active) and 1 µM (active).
Regarding `COC1CC(O[C@H]2CC[C@]3(C)C4CC[C@]5(C)C(C6=CC(=O)OC6)=CCC56OC46CC[C@@H]3C2)OC(C)C1O[C@@H]1O[C@H](CO[C@@H]2O[C@H](CO)[C@@H](O)[C@H](O)[C@H]2O)[C@@H](O)[C@H](O)[C@H]1O` (some centres not stated), the Potency in experiment [1] is 1.55 µM (active); in experiment [2], 1.38 µM (active).
In the same order, the values of `CC(=O)c1c(C)cc(O[C@@H]2O[C@H](CO)[C@@H](O)[C@H](O)[C@H]2O)cc1O` are “inactive” and “inactive”.
Regarding `COC(=O)C[C@@H]1C(C(=O)O)=CO[C@@H](O[C@@H]2O[C@H](CO)[C@@H](O)[C@H](O)[C@H]2O)/C1=C\COC(=O)/C=C/c1ccc(O)c(OC)c1`, the Potency entry in experiment [1] and in experiment [2] was “inactive” throughout.
Turning to `CC1NC(=O)CNC(=O)C(C(C)C)NC(=O)C2CCCN2C(=O)C(C(C)C)NC(=O)C(Cc2c[nH]c3ccccc23)NC1=O` (configuration not stated), the Potency result in experiment [1] and in experiment [2] was “inactive” each time.
On to `Cn1cnc2c(NCc3ccccc3)nc(NCCO)nc21`, for which the Potency result in experiment [1] and in experiment [2] was “inactive” each time.
As for `C=C1C(O)CC2C(C(=O)O)=COC(OC3OC(CO)C(O)C(O)C3OC(=O)/C=C\c3ccc(O)cc3)C12` (configuration not stated), the Potency result in experiment [1] and in experiment [2] was “inactive” in each case.
Regarding `Cc1ccc(-c2c(C(=O)CF)n(CCCO)c3ncnc(N)c23)cc1`, the Potency was 3.66 µM (active) in experiment [1] and 10.3 µM (active) in experiment [2].
The like results for `O=C1c2c(O[C@@H]3O[C@H](CO)[C@@H](O)[C@H](O)[C@H]3O)cc(O)cc2OC1(O)Cc1ccc(O)cc1` (some centres not stated) were, in that order, 2 µM (active) and 3.17 µM (active).
In the same order, the values of `C/C=C(/C)C(=O)O[C@H]1C=C(CO)C(=O)[C@H](OC(=O)/C(C)=C/CO)[C@H]1C(C)C` are 2.02 µM (active) and 1.61 µM (active).
For the compound `O=C(/C=C/c1ccc(O)cc1)OCC1OC(O)C(OC2OC(CO)C(O)C(O)C2O)C(O)C1O` (configuration not stated), the Potency entry in experiment [1] and in experiment [2] was “inactive” throughout.
Take `CC(N)C1CCC(C(=O)Nc2ccncc2)CC1` (configuration not stated): the Potency result in experiment [1] and in experiment [2] was “inactive” each time.
In the case of `C[C@@H]1O[C@@H](O[C@H]2[C@@H]3C=CO[C@@H](O[C@@H]4O[C@H](CO)[C@@H](O)[C@H](O)[C@H]4O)[C@@H]3[C@@]3(CO)O[C@@H]23)[C@H](OC(=O)/C=C/c2ccc(O)cc2)[C@H](O)[C@H]1O`, the Potency result in experiment [1] and in experiment [2] was “inactive” throughout.
With `CN1C(=O)c2ccccc2NC(=O)[C@]12O[C@@H]2c1cccc(O)c1`, the Potency result in experiment [1] and in experiment [2] was “inactive” in each case.
With `CC1OC(OC2C(C)OC(OC3C(OC(=O)C45CCC(C)(C)CC4C4=CCC6C7(C)CCC(OC8OC(C(=O)O)C(O)C(O)C8OC8OC(CO)C(O)C(OC9OC(C)C(O)C(O)C9O)C8O)C(C)(CO)C7CCC6(C)C4(C)CC5)OC(CO)C(O)C3O)C(O)C2O)C(O)C(O)C1O` (configuration not stated), the viability (% of control) in experiment [1] is 89.1% [at 9.25 µM]. In addition, the viability, % of control in experiment [2] is 97% [at 9.25 µM].
`C=CC(=O)N1CCN(C(=O)CNc2cc(I)c(Cl)cc2O)CC1`: the Potency in experiment [1] is 7.31 µM (active); in experiment [2], 6.51 µM (active).
In the same order, the values of `CC(=O)O[C@H]1CC(C)(C)CC2[C@@]13[C@H](O)C[C@]1(C)[C@@]2(CCC2[C@@]4(C)CC[C@H](O[C@@H]5OC[C@H](O[C@@H]6O[C@H](CO)[C@@H](O)[C@H](O)[C@H]6O[C@@H]6OC[C@@H](O)[C@H](O)[C@H]6O)[C@H](O)[C@H]5O[C@@H]5O[C@H](CO)[C@@H](O)[C@H](O)[C@H]5O)C(C)(C)C4CC[C@]21C)O[C@@H]3O` (some centres not stated) are 0.873 µM (active) and 0.778 µM (active).
In the same order, the values of `CN(C)S(=O)(=O)c1ccc2c(c1)/C(=C/c1cc3c([nH]1)CCCC3)C(=O)N2` are 0.82 µM (active) and 1.64 µM (active).
In the same order, the values of `CC(=O)C=C=C1C(C)(C)CC(O[C@@H]2O[C@H](CO)[C@@H](O)[C@H](O)[C@H]2O)CC1(C)O` (some centres not stated) are “inactive” and “inactive”.
On to `CC1=C2CC3C(CCC3(C)O)C(C)(O)CC2OC1=O` (configuration not stated), for which the Potency result in experiment [1] and in experiment [2] was “inactive” in each case.
For `CC[C@H](/C=C/[C@@H](C)[C@H]1CC[C@H]2[C@@H]3CC=C4C[C@@H](O)CC[C@]4(C)[C@H]3CC[C@]12C)C(C)C`, in experiment [1], the viability (% of control) was 82.1% [at 4.97 µM]. For the same compound, the viability, % of control in experiment [2] is 108% [at 4.97 µM].
Turning to `Cc1ccc(C(=O)/C=C/c2ccccc2)s1`, the figures for the Potency in experiment [1] and in experiment [2] were 8.2 µM (active) and 7.31 µM (active), respectively.
As to `C=CC(C)(CC/C=C(\C)C(=O)OC)OC1OC(COC(=O)CC(C)(O)CC(=O)O)C(O)C(O)C1O` (configuration not stated), the Potency entry in experiment [1] and in experiment [2] was “inactive” throughout.
As to `CC(C)(C)[C@H](NC(=O)c1ccc(N)c(Cl)c1)C(=O)N1CCC[C@H]1C(=O)N[C@H](C#N)CC(=O)O`, the Potency result in experiment [1] and in experiment [2] was “inactive” throughout.
